Results from PubChem BioAssay AID588492 (Sanford-Burnham Center for Chemical Genomics, 2011).
About 2,300 (0.64%) of roughly 360,000 compounds were called active. This is one part of a sample in which actives are shown more often than they occur. A number with no mark means an inactive call.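 The calls were made as follows: active = compounds giving at least 50% protection of heart cells from peroxide-induced death in the single-dose screen, raw or plate-pattern-corrected value; inactive = the rest.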

test: cardioprotection against H2O2-induced cell death, primary screen, uHTS, H9c2 cells, ATPLite luminescence (AID 588492); details: H9c2 cardiomyocytes, H2O2 injury protection, 2 h, at 20 µM, stronger effect = higher value;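 also: 0% = DMSO wells with peroxide and 100% = DMSO wells without peroxide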

Going from `O=C(NCC(=O)N(CC1CCCO1)C(C(=O)NC1CCCCC1)c1ccccc1)c1ccco1` (stereo unspecified) to `Cc1ccccc1N(C(=O)CNC(=O)c1cccs1)C(C(=O)NC1CCCC1)c1ccncc1` (stereo unspecified), the protection from H2O2 cell death falls from 2.8% to 1.9%.

First: COc1ccc(-c2ccc(C(=O)NC(C)C)c3occc23)c(C)c1
Second: COc1ccc(NC(=O)CN(C)C(=O)c2cc(C)oc2C)cc1
The protection from H2O2 cell death of the first is higher: 5.9% for the first, -3.2% for the second.

Going from `COc1ccc(-c2nc3n(c2Br)CCC3)cc1` to `COc1ccc(C(O)c2nc(-c3ccc4c(c3)OCO4)cs2)cc1` (stereo unspecified), the protection from H2O2 cell death rises from -13.5% to -5.3%.

Compared with `CCc1ccc(-c2nc(SCC(=O)NC3CCCC3)n[nH]2)cc1`, `Cc1ccc(C(=O)OCC(=O)NC2CCCCCCC2)cc1C` is higher in protection from H2O2 cell death: -11.6% for the first, -0.9% for the second.

Compared with `O=C(OCc1cn([C@H]2C[C@H](c3ccccc3)N(C(=O)c3cccs3)C[C@@H]2O)nn1)c1ccccc1`, `O=C(Cn1cnc2ccccc21)Nc1ccccc1-c1ccccc1` is lower in protection from H2O2 cell death: -0.9% for the first, -5.3% for the second.

Compared with `COC(=O)c1ccc(C(NC(=O)OCc2ccccc2)/C(F)=C/[C@@H](C)C(=O)O)cc1` (stereo partly specified), `CCOC(=O)c1ccc(NC(=O)c2nc[nH]c2C(=O)NCc2ccccc2)cc1` is higher in protection from H2O2 cell death: 1.8% for the first, 21.8% for the second.

Compared with `COC(=O)c1cc(CNC(=O)CC(C)c2ccccc2)ccc1OC` (stereo unspecified), `COc1ccc(-c2cc(C(=O)N(C)CC(=O)Nc3ccccc3Cl)c3ccccc3n2)cc1OC` is higher in protection from H2O2 cell death: 9.7% for the first, 49.1% for the second.

Compared with `CCCCNC(=O)C(C)N(CCN(C)C)C(=O)CCCCCN1C(=O)NC(c2ccc(Cl)cc2)C(C(=O)OCc2ccccc2)=C1C` (stereo unspecified), `C[C@H](NC(=O)c1nc[nH]c1C(=O)NCC(=O)OC(C)(C)C)C(=O)OCc1ccccc1` is higher in protection from H2O2 cell death: -27% for the first, 41.9% for the second.

Going from `CC(=O)NC(c1cccc(F)c1)c1nc(-c2cccc(F)c2)cs1` (stereo unspecified) to `CC(=O)Nc1cccc(-c2nc3ccccc3s2)c1C`, the protection from H2O2 cell death falls from -2.7% to -3.3%.

Going from `Nc1nc2cc(Cl)ccc2n1N` to `Nc1ccc2nc3c(=O)[nH]c(=S)[nH]c3nc2c1`, the protection from H2O2 cell death falls from 1.6% to -6.1%.

First: Cc1c(C(=O)Nc2ccccc2Cl)oc2ccc(S(=O)(=O)N3CCC4(CC3)OCCO4)cc12
Second: Cc1c(C(=O)Nc2cccc(S(=O)(=O)N3CCOCC3)c2)oc2ccccc12
The protection from H2O2 cell death of the first is lower: 0.9% for the first, 4.3% for the second.

First: Cc1ccc(NC(=O)C(C)OC(=O)Cc2c[nH]c3ccccc23)cc1S(=O)(=O)N1CCOCC1 (stereo unspecified)
Second: CCn1c(SC(C)C(=O)Nc2ccc(N3CCOCC3)cc2)nnc1-c1ccco1 (stereo unspecified)
The protection from H2O2 cell death of the first is higher: -2.5% for the first, -3.9% for the second.

Going from `C/C(=N\NC(=O)c1cccc([N+](=O)[O-])c1)c1cccnc1` to `Cc1ccc2nc(-c3ccc(NC(=O)c4cccnc4)cc3)oc2c1`, the protection from H2O2 cell death rises from 9.5% to 48.1%.

Compared with `CCN(CC)c1ccc(S(=O)(=O)N2CCCCC2)cc1NC(=O)C1=COCCO1`, `O=C(Nc1ccc(Cl)cc1)c1cccc(OC(=S)N2CCOCC2)c1` is lower in protection from H2O2 cell death: -3.5% for the first, -15.8% for the second.

First: CC(=O)c1c(C)[nH]c(C(=O)OCC(=O)Nc2sc3c(c2C#N)CCCC3)c1C
Second: Cc1cccc(Nc2nnc(SCC(=O)c3c(N)n(C4CC4)c(=O)[nH]c3=O)s2)c1C
The protection from H2O2 cell death of the first is lower: -12.2% for the first, -2.2% for the second.

Going from `CC(=O)NC(c1cccs1)c1cc(Br)c2cccnc2c1O` (stereo unspecified) to `CCCCC(=O)NC(c1ccc(OC)c(OC)c1)c1ccc2cccnc2c1O` (stereo unspecified), the protection from H2O2 cell death falls from 43.4% to 36.9%.

First: CCOC(=O)N1CCN(C(=O)C2CCN(c3ncnc4c3sc3cccc(F)c34)CC2)CC1
Second: CC(C)c1nnc(NC(=O)CCC(=O)N2CCN(c3cccc(Cl)c3)CC2)s1
The protection from H2O2 cell death of the first is lower: -28.4% for the first, -2.1% for the second.

Compared with `O=C(CN1C(=O)c2cccnc2Oc2ccc(Cl)cc21)Nc1ccc(F)cc1`, `CC(=O)Nc1ccc(-c2cn3cccnc3n2)cc1` is lower in protection from H2O2 cell death: 21.7% for the first, -2% for the second.

Going from `OC(c1cc(Cl)cc(Cl)c1)c1ncc(-c2ccccc2C(F)(F)F)[nH]1` (stereo unspecified) to `NC(c1ccccc1)c1csc(NC(=O)Nc2cccc(C(F)(F)F)c2)n1` (stereo unspecified), the protection from H2O2 cell death falls from -8.9% to -10.6%.

Going from `COc1cccc(/C=C(/CC(=O)Nc2ccc(N3CCOCC3)cc2)c2nc3ccccc3s2)c1` to `COc1cccc(/C=C/C(=O)OCC(=O)N2CCN(c3ccccc3)CC2)c1`, the protection from H2O2 cell death rises from -4.6% to 2%.

Going from `COC(=O)[C@@H]1CCCN1C(=O)c1cc(COc2cccc3cccnc23)on1` to `COc1ccc(CNC(=O)/C(C#N)=C/c2cccc(OC)c2OC)cc1`, the protection from H2O2 cell death falls from 11.6% to 1.5%.

First: CSCCC(c1nnnn1Cc1ccccc1)N1CCN(C/C=C/c2ccccc2)CC1 (stereo unspecified)
Second: COCCNC(=O)/C(C#N)=C/c1cccc(OCc2ccccc2)c1
The protection from H2O2 cell death of the first is lower: -2% for the first, 32.1% for the second.

Going from `CCn1c2ccc(F)cc2c2nnc(SCCN3CCOCC3)nc21` to `CCOc1ccc(-c2ccc(SCC(=O)N3CCOCC3)nn2)cc1`, the protection from H2O2 cell death falls from 3.7% to -13.9%.

First: CN(C)c1nc(NN)nc(Nc2ccc(F)cc2)n1
Second: Cc1cc(C)nc(Nc2n[nH]c(-c3ccccc3N)n2)n1
The protection from H2O2 cell death of the first is higher: -2.7% for the first, -9.5% for the second.

First: CSc1nc(-c2ccccc2)nc(C(Cl)Cl)n1
Second: Cc1cccc(N(C(=O)c2csnn2)C(C(=O)NCc2ccccc2)c2ccncc2)c1 (stereo unspecified)
The protection from H2O2 cell death of the first is lower: -2.9% for the first, 2.2% for the second.

Compared with `COC(=O)c1c(C(=O)OC)c2n(c1C)CCS2`, `COC(=O)NNC(=O)C1CCC(C)CC1` (stereo unspecified) is lower in protection from H2O2 cell death: -0.3% for the first, -10% for the second.

Going from `COc1ccc(CNC(=O)C(c2ccc(O)cc2)N(Cc2ccco2)C(=O)c2snc(C(N)=O)c2N)cc1` (stereo unspecified) to `COc1ccc(N(CC(=O)N/N=C/c2cccc3c2OCCO3)S(=O)(=O)c2ccc(NC(C)=O)cc2)cc1`, the protection from H2O2 cell death falls from 49% to 26.2%.

Compared with `CC1(C(=O)NS(=O)(=O)Cc2cccc(Cl)c2)CCN1C(=O)Cc1ccccc1` (stereo unspecified), `COc1ccc(S(=O)(=O)N(CC(=O)N/N=C/c2ccc(C(=O)O)cc2)Cc2ccccc2)cc1OC` is higher in protection from H2O2 cell death: -2.8% for the first, -0.7% for the second.

Going from `COc1ccc(NC(=O)CN(C)C(=O)CC2CCCCC2)cc1` to `CCOc1ncccc1C(=O)N(CC)CC(=O)Nc1ccc(NC(C)=O)cc1`, the protection from H2O2 cell death falls from 0.1% to -4.3%.

First: COC(=O)C1=C(C)NC(=O)/C1=C/c1ccc(CNS(=O)(=O)c2ccc(C)cc2)o1
Second: O=C(COC(=O)c1cccc(Br)c1)Nc1cccc2c1C(=O)c1ccccc1C2=O
The protection from H2O2 cell death of the first is higher: 2.9% for the first, -6.9% for the second.

First: N#Cc1ncc(C(F)(F)F)cc1Oc1cccnc1
Second: Cc1ccccc1Cn1c(C)c(C(=O)NCc2cccc(C(F)(F)F)c2)sc1=O
The protection from H2O2 cell death of the first is higher: -0.3% for the first, -2.6% for the second.

Going from `Cc1cc(C)c(C(N)=O)c(Cl)n1` to `COc1ccc(C(C)(O)c2nc(-c3ccc(C)c(C)c3)cs2)cc1` (stereo unspecified), the protection from H2O2 cell death falls from 0.4% to -13.4%.

First: [2H]C(CCOS(N)(=O)=O)c1ccccc1 (stereo unspecified)
Second: CCCCCN(C(=O)NC(=O)Nc1ccccc1C)S(C)(=O)=O
The protection from H2O2 cell death of the first is higher: 3% for the first, -4.1% for the second.

Going from `CCOC12CC(C)(C)CC(C)(CC3=C1C(=O)CC(C)(C)C3)C2` (stereo unspecified) to `CCC(C)(C)NC(=O)C(c1cccc(OC)c1OC)N(CC(C)C)C(=O)CCC(=O)Nc1cc(C)on1` (stereo unspecified), the protection from H2O2 cell death rises from -0.9% to 1.2%.

First: COc1ccc(CN(C)C(=O)c2cc(-c3ccc(C)cc3C)nc3ccccc23)c(OC)c1OC
Second: CN(C)C(CNC(=O)CCCOc1ccccc1)c1ccco1 (stereo unspecified)
The protection from H2O2 cell death of the first is higher: 48.9% for the first, 4.6% for the second.

First: Cn1nc([N+](=O)[O-])nc1Sc1ccc(C(C)(C)C)cc1
Second: CCN(CC(=O)NC(C)C)C(=O)CCNC(=O)c1ccc(Cl)cc1
The protection from H2O2 cell death of the first is lower: -11.1% for the first, -0.7% for the second.

With `O=C(NCC(=O)N(Cc1cccs1)C(C(=O)NC1CCCCC1)c1ccco1)c1cccs1` (stereo unspecified) the protection from H2O2 cell death was 68.2% (active).
In the case of `COC(=O)c1ccc(C(NC(=O)OCc2ccccc2)/C(C)=C/[C@@H](C)C(=O)NCc2ccc(OC)c(OC)c2)cc1` (stereo partly specified), the protection from H2O2 cell death is reported as 52% (active).
For `COc1ccc(NC(=O)c2oc3ccc(S(=O)(=O)N4CCOCC4)cc3c2C)cc1`, the protection from H2O2 cell death was 52.7% (active).
With `CCN1CCN(C(c2cccnc2)c2cc(Cl)c3cccnc3c2O)CC1` (stereo unspecified) the protection from H2O2 cell death was 64% (active).
In the case of `CCOC(=O)N1CCN(C(c2cccnc2)c2ccc3cccnc3c2O)CC1` (stereo unspecified), the protection from H2O2 cell death is reported as 69.3% (active).
In the case of `COc1cccc2sc(NNC(=O)c3nc4ccccc4s3)nc12`, the protection from H2O2 cell death is reported as 53.7% (active).
With `Cn1c2ccc(F)cc2c2nnc(NN)nc21` the protection from H2O2 cell death was 56.4% (active).
For `COc1ccc(C(C(=O)NCc2ccccc2)N(Cc2cccs2)C(=O)c2cnccn2)cc1` (stereo unspecified), the protection from H2O2 cell death was 79.8% (active).
With `COc1cccc(-c2ccc(SCC(=O)N3CCN(c4ccccc4)CC3)nn2)c1` the protection from H2O2 cell death was 53.9% (active).
With `Cc1cccc(NC(=O)c2nc[nH]c2C(=O)NCC(=O)OCc2ccccc2)c1` the protection from H2O2 cell death was 86.4% (active).
For `COC(=O)C1=C(C)NC2=C(C(=O)c3ccccc32)C1c1ccc(-c2ccc(C(=O)O)cc2)o1` (stereo unspecified), the protection from H2O2 cell death was 60.9% (active).
With `COc1ccc(N(CC(=O)N/N=C/c2cccs2)S(=O)(=O)c2ccc(OC)c(OC)c2)cc1` the protection from H2O2 cell death was 52.7% (active).
With `COc1ccc(OC)c(Nc2nc(-c3ccc(O)c(O)c3)cs2)c1` the protection from H2O2 cell death was 52% (active).
In the case of `CCC(=O)Oc1cccc(C(=O)Nc2ccc(-c3nnc(-c4ccco4)o3)cc2)c1`, the protection from H2O2 cell death is reported as 77.3% (active).
In the case of `COc1ccc(-c2cc(C(=O)N(C)Cc3ccc(OC)c(OC)c3OC)c3ccccc3n2)cc1OC`, the protection from H2O2 cell death is reported as 67.1% (active).
With `N#C/C(=C\c1ccc(O)c(O)c1)C(=O)NCc1ccccc1` the protection from H2O2 cell death was 55.9% (active).
With `c1ccc(-c2cn3c(n2)CCc2ccc4cccnc4c2-3)cc1` the protection from H2O2 cell death was 61.6% (active).
For `CC(=O)Nc1ccc(-c2csc(NC(=O)Nc3ccccc3)n2)cc1`, the protection from H2O2 cell death was 50.5% (active).
For `O=C(COC(=O)Cn1cnc2ccccc21)Nc1cccc2c1C(=O)c1ccccc1C2=O`, the protection from H2O2 cell death was 59.5% (active).
